The assay has as its target T1, CRBN, Q96SW2.
T1 chain: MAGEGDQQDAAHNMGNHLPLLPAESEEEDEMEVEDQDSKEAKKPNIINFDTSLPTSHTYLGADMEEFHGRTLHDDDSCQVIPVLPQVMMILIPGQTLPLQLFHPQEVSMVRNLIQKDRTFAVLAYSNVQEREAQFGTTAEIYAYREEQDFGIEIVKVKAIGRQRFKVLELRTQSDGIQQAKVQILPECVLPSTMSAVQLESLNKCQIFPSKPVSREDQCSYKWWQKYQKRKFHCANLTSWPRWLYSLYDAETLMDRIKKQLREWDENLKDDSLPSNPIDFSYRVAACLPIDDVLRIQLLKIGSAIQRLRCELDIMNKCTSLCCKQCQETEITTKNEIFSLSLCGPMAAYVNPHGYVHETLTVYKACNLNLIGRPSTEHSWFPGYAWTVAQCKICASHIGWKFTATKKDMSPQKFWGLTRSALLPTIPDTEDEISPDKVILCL
The assay can be described thus: log2 fold change of degron read counts, EGFP-low vs EGFP+ sorted cells (limma voom), compound-induced degradation; higher = more compound-induced degradation of the degron-EGFP fusion; degrons are variants of IKZF1/3 zinc finger 2; compound dose not given here. As to conditions: Jurkat, 18 h.

The mark [1] stands for this setting: compound: compound 19 (5-tert-butyl-thalidomide).
The mark [2] stands for this setting: compound: compound 22 (5-morpholino-thalidomide).
Setting [3] is: compound: compound 33 (diphenyl IMiD analogue).

In all, about 8,300 sequences were measured (“log2 fold change of degron read counts, EGFP-low vs EGFP+ sorted cells (limma voom), compound-induced degradation”: median about -1.1, highest 2% from about 3.2 on). Only a selection was taken, and the highest values are over-represented in it overall.
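Also: pooled lentiviral library of zinc finger degron-EGFP fusions in mCherry-positive Jurkat cells, FACS-sorted after compound exposure, with degron abundance counted by next-generation sequencing.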

B1: 46F_47I_49D_50I_52G_53A_54R_55F_67L_, Q9UKT9 (peptide)
chain: FICDICGARFTQKGNLLRHIKL
Consider B1, for which the “log2 fold change of degron read counts” value reads like this: under setting [1], -0.557; under setting [2], 1.75; under setting [3], 0.63; (compound: thalidomide) 1.41.

B2: 46F_47G_49N_50V_52G_53A_54W_55F_67L_, Q9UKT9 (peptide)
chain: FGCNVCGAWFTQKGNLLRHIKL
For the sequence B2, the “log2 fold change of degron read counts” value under setting [1] was -1.56, the “log2 fold change of degron read counts” value under setting [2] is -2, the “log2 fold change of degron read counts” value under setting [3] was -0.753 and the “log2 fold change of degron read counts” value (compound: thalidomide) was -1.74.

B3: 46F_47F_49D_50I_52G_53A_54Y_55F_67L_, Q9UKT9 (peptide)
chain: FFCDICGAYFTQKGNLLRHIKL
In the case of B3, the “log2 fold change of degron read counts” value by setting is: under setting [1], 2.55; under setting [2], 1.36; under setting [3], -0.119; (compound: thalidomide) -1.9.

B4: 46F_47R_49P_50I_52G_53A_54G_55F_67L_, Q9UKT9 (peptide)
chain: FRCPICGAGFTQKGNLLRHIKL
Consider B4, for which the “log2 fold change of degron read counts” value came out at 2.23 under setting [1], 1.8 under setting [2], 2.28 under setting [3] and 1.55 (compound: thalidomide).

B5: 46F_47S_49P_50I_52G_53A_54G_55F_67L_, Q9UKT9 (peptide)
chain: FSCPICGAGFTQKGNLLRHIKL
As to B5, the “log2 fold change of degron read counts” value is, setting by setting: under setting [1], 2.83; under setting [2], 1.27; under setting [3], 1.76; (compound: thalidomide) 0.755.

B6: 46F_47A_49P_50I_52G_53A_54G_55F_67L_, Q9UKT9 (peptide)
chain: FACPICGAGFTQKGNLLRHIKL
On to B6, for which the “log2 fold change of degron read counts” value was found to be 3.61 under setting [1], 1.67 under setting [2], 0.663 under setting [3] and 0.803 (compound: thalidomide).

B7: 46F_47L_49P_50I_52G_53A_54G_55F_67L_, Q9UKT9 (peptide)
chain: FLCPICGAGFTQKGNLLRHIKL
As for B7, the “log2 fold change of degron read counts” value stood at 1.86 under setting [1], 0.187 under setting [2], 1.6 under setting [3] and 1.01 (compound: thalidomide).

B8: 46F_47Q_49P_50I_52G_53A_54G_55F_67L_, Q9UKT9 (peptide)
chain: FQCPICGAGFTQKGNLLRHIKL
As for B8, the “log2 fold change of degron read counts” value by setting is: under setting [1], 2.39; under setting [2], 2.05; under setting [3], 1.77; (compound: thalidomide) 3.69.

B9: 46F_47T_49P_50I_52G_53A_54G_55F_67L_, Q9UKT9 (peptide)
chain: FTCPICGAGFTQKGNLLRHIKL
On to B9, for which the “log2 fold change of degron read counts” value is, setting by setting: under setting [1], 1.55; under setting [2], 2.19; under setting [3], 2.35; (compound: thalidomide) 2.4.

B10: 46F_47D_49P_50I_52G_53A_54G_55F_67L_, Q9UKT9 (peptide)
chain: FDCPICGAGFTQKGNLLRHIKL
As to B10, the “log2 fold change of degron read counts” value runs as follows: under setting [1], 2.33; under setting [2], -0.146; under setting [3], 0.564; (compound: thalidomide) 1.11.

B11: 46F_47V_49P_50I_52G_53A_54G_55F_67L_, Q9UKT9 (peptide)
chain: FVCPICGAGFTQKGNLLRHIKL
On to B11, for which the “log2 fold change of degron read counts” value runs as follows: under setting [1], 1.09; under setting [2], 3.08; under setting [3], 2.04; (compound: thalidomide) 2.98.

B12: 46F_47G_49P_50I_52G_53A_54G_55F_67L_, Q9UKT9 (peptide)
chain: FGCPICGAGFTQKGNLLRHIKL
In the case of B12, the “log2 fold change of degron read counts” value runs as follows: under setting [1], 3.28; under setting [2], 1.32; under setting [3], 2.32; (compound: thalidomide) 0.446.

B13: 46F_47Y_49P_50I_52G_53A_54G_55F_67L_, Q9UKT9 (peptide)
chain: FYCPICGAGFTQKGNLLRHIKL
In the case of B13, the “log2 fold change of degron read counts” value was 2.99 under setting [1], 2.02 under setting [2], 2.1 under setting [3] and -0.123 (compound: thalidomide).

B14: 46F_47W_49P_50I_52G_53A_54G_55F_67L_, Q9UKT9 (peptide)
chain: FWCPICGAGFTQKGNLLRHIKL
As for B14, the “log2 fold change of degron read counts” value by setting is: under setting [1], 3.3; under setting [2], 2.73; under setting [3], 1.87; (compound: thalidomide) 0.518.

B15: 46F_47K_49P_50I_52G_53A_54G_55F_67L_, Q9UKT9 (peptide)
chain: FKCPICGAGFTQKGNLLRHIKL
Take B15: the “log2 fold change of degron read counts” value under setting [1] worked out at 2.08, the “log2 fold change of degron read counts” value under setting [2] was -0.359, the “log2 fold change of degron read counts” value under setting [3] is -0.702 and the “log2 fold change of degron read counts” value (compound: thalidomide) is 0.6.

B16: 46F_47E_49D_50Q_52G_53A_54Y_55F_67L_, Q9UKT9 (peptide)
chain: FECDQCGAYFTQKGNLLRHIKL
On to B16, for which the “log2 fold change of degron read counts” value under setting [1] was -2.99, the “log2 fold change of degron read counts” value under setting [2] is -3.59, the “log2 fold change of degron read counts” value under setting [3] is -2.13 and the “log2 fold change of degron read counts” value (compound: thalidomide) is -2.26.

B17: 46F_47G_49D_50Q_52G_53A_54T_55F_67L_, Q9UKT9 (peptide)
chain: FGCDQCGATFTQKGNLLRHIKL
For the sequence B17, the “log2 fold change of degron read counts” value is -1.78 under setting [1], -2.27 under setting [2], -1.3 under setting [3] and -2.71 (compound: thalidomide).

B18: 46F_47W_49E_50I_52G_53A_54F_55F_67L_, Q9UKT9 (peptide)
chain: FWCEICGAFFTQKGNLLRHIKL
B18: the “log2 fold change of degron read counts” value was 3.03 under setting [1], 3.13 under setting [2], 2.12 under setting [3] and -0.452 (compound: thalidomide).

Source of the values: the supplement of paper PMC12645437, “Orthogonal IMiD-Degron Pairs Induce Selective Protein Degradation in Cells” (ACS Chemical Biology, 2025).
